{"source": "PubChem BioAssay AID504832", "about": "(National Center for Advancing Translational Sciences (NCATS), 2011)", "note": "About 18,000 (5.8%) of roughly 310,000 compounds were called active. Not shown: some 22% with an inconclusive outcome. The full list was thinned out, with actives kept by preference. Values without a mark were called inactive. Calls follow the shape of the dose curve; as a rule, active = well fitted inhibition curve with a large enough effect; inconclusive = small, poorly fitted or top-dose-only effect, or another doubt; inactive = no such curve, though single readings can be large or run the other way. % is scaled to controls: 0 for no effect and ±100 for the full control effect; potency is read from the fitted curve at half-maximal effect."}
{"assay": "Primary qHTS for delayed death inhibitors of the malarial parasite plastid, 48 hour incubation", "details": "P. falciparum luciferase growth in erythrocytes; series mostly up to 28.7 µM; activity change, negative = inhibition: at the top concentration", "outline": "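First compound was added to culture medium, then infected red cells at 0.1% parasitemia and 2% hematocrit (final). After incubation at 37 C under 5% CO2, luciferase detection reagent was dispensed and light output recorded.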"}
{"smiles": "COc1ccc(OC)c(C2C3=C(N=c4s/c(=C\\c5cccc(O)c5)c(=O)n42)c2ccccc2CC3)c1", "note": "(stereo unspecified)", "Potency": "5.86 µM (active)"}
{"smiles": "COc1ccccc1CN(C)c1nnnn1-c1ccccc1", "activity change, negative = inhibition": "-3.57%"}
{"smiles": "Cc1cccc(C(=O)NCC(=O)OCC(=O)N(C)CC(=O)Nc2ccccc2Cl)c1", "activity change, negative = inhibition": "-14.3%"}
{"smiles": "Cc1cccc(N2CCN(C(C)C(=O)N3CCc4ccccc43)CC2)c1C", "note": "(stereo unspecified)", "activity change, negative = inhibition": "-2.14%"}
{"smiles": "CCCc1cc(-c2n[nH]c(=S)n2Cc2ccccc2)cs1", "activity change, negative = inhibition": "15%"}
{"smiles": "Cc1nn(C)cc1CNC(=O)Nc1ccc(Cl)cc1", "activity change, negative = inhibition": "135%"}
{"smiles": "Cc1ccc(NC(=O)CN(C)C(=O)c2ccc(Br)o2)cc1", "activity change, negative = inhibition": "4.06%"}
{"smiles": "COc1cc(-c2n[nH]c(=S)n2Cc2ccccc2)cc(OC)c1OC", "activity change, negative = inhibition": "-6.15%"}
{"smiles": "O=C(Nc1c2c(nn1-c1cccc(Cl)c1)CS(=O)(=O)C2)c1cccs1", "activity change, negative = inhibition": "-0.404%"}
{"smiles": "Cc1ccc(S(=O)(=O)N(C)CC(=O)NC2CCCC2)cc1", "activity change, negative = inhibition": "-26.8%"}
{"smiles": "NC(=O)C1CCCN(CC(=O)N2CCN(c3ccccc3)CC2)C1", "note": "(stereo unspecified)", "activity change, negative = inhibition": "21.6%"}
{"smiles": "CCCc1cc(-c2n[nH]c(=S)n2CC)c2ccccc2n1", "Potency": "1.31 µM (active)"}
{"smiles": "CN1C2C=C(N(C(=O)c3ccc(Cl)cc3)c3ccccc3)CC1CC2", "note": "(stereo unspecified)", "activity change, negative = inhibition": "-24.9%"}
{"smiles": "Cc1[nH]n(C)c(=O)c1C(=O)c1c(-c2c(Cl)cccc2Cl)noc1C", "activity change, negative = inhibition": "-1.52%"}
{"smiles": "COc1ccc(CCn2nnnc2C(c2ccccc2)N2CCN(C)CC2)cc1OC", "note": "(stereo unspecified)", "activity change, negative = inhibition": "-0.211%"}
{"smiles": "C=CCNC(=O)c1csc(-c2ccccc2)n1", "activity change, negative = inhibition": "90.6%"}
{"smiles": "COc1cccc(-n2cc3c(c2-c2ccccc2)c(=O)n(C)c(=O)n3C)c1", "Potency": "5.22 µM (active)"}
{"smiles": "CCOc1cccc2cc(C(=O)OCC(=O)Nc3c(C)cccc3CC)c(=O)oc12", "activity change, negative = inhibition": "8.47%"}
{"smiles": "O=C(NCc1ccccc1Cl)C1CCN(c2ncnc3c2nc2n3CCCCC2)CC1", "activity change, negative = inhibition": "-17.5%"}
{"smiles": "CN1C(=O)C2(OCCCO2)c2cc(Cl)ccc21", "activity change, negative = inhibition": "12.7%"}
{"smiles": "CCn1cc(C(=O)N[C@@H](C)C(=O)NCCO)c(=O)c2cc3c(cc21)OCO3", "activity change, negative = inhibition": "20.8%"}
{"smiles": "COc1ccc(S(=O)(=O)N(CC(=O)N/N=C/c2ccc(C(=O)O)cc2)Cc2ccccc2)cc1OC", "activity change, negative = inhibition": "-7.28%"}
{"smiles": "COc1ccccc1CN(C)C(=O)c1cc2ccccc2o1", "activity change, negative = inhibition": "-7.77%"}
{"smiles": "CC1CCCCC1NC(=O)CCS(=O)(=O)c1ccc2c(c1)NC(=O)CO2", "note": "(stereo unspecified)", "activity change, negative = inhibition": "9.15%"}
{"smiles": "CC(C)C(NS(=O)(=O)c1cccs1)C(=O)Nc1nc(C(C)(C)C)cs1", "note": "(stereo unspecified)", "Potency": "11.7 µM (active)"}
{"smiles": "Cc1cc(NC(=O)CCC(=O)N(Cc2ccccc2)C(C(=O)NC2CCCC2)c2ccc(C)o2)no1", "note": "(stereo unspecified)", "activity change, negative = inhibition": "-18.2%"}
{"smiles": "O=C(O)c1ccccc1-c1ccccc1C(=O)Nc1ccccc1Br", "activity change, negative = inhibition": "15.8%"}
{"smiles": "O=C(CN1CCN(c2cccc(Cl)c2)CC1)Nc1ccc(S(=O)(=O)N2CCOCC2)cc1", "Potency": "10.4 µM (active)"}
{"smiles": "COc1ccc(NC(=S)NCC2CCN(c3ccc(OC)cc3)C2)cc1", "note": "(stereo unspecified)", "Potency": "11.7 µM (active)"}
{"smiles": "CCc1cccc(CC)c1NC(=S)NCc1ccc2[nH]c(C)cc2c1", "Potency": "4.65 µM (active)"}
{"smiles": "O=c1onc(-c2cccs2)n1Cc1ccccc1", "activity change, negative = inhibition": "-11.5%"}
{"smiles": "O=C(NCc1ccccc1)C1C(=O)N(Cc2ccccc2)C(=O)C1C1(O)CCCC1", "note": "(stereo unspecified)", "activity change, negative = inhibition": "-29.1%"}
{"smiles": "Cc1ccc(C)c(C(=O)N2CCC(n3nccc3NC(=O)C3CC3)CC2)c1", "activity change, negative = inhibition": "4.41%"}
{"smiles": "COc1cc(COCC(O)CN2CCN(Cc3ccc4c(c3)OCO4)CC2)cc(OC)c1OC", "note": "(stereo unspecified)", "activity change, negative = inhibition": "0%"}
{"smiles": "COc1cccc(CNC(=O)C2CCCN(S(=O)(=O)N3CC(C)CC(C)C3)C2)c1", "note": "(stereo unspecified)", "activity change, negative = inhibition": "-1.35%"}
{"smiles": "CCOC(=O)c1cnc(-n2nc(C)cc2C)nc1NNc1cc(C)nc(-c2ccccc2)n1", "Potency": "3.29 µM (active)"}
{"smiles": "CC1CCCC(NC(=O)c2cc(S(=O)(=O)N3CCCCC3)ccc2Cl)C1C", "note": "(stereo unspecified)", "Potency": "13.1 µM (active)"}
{"smiles": "CC(=O)c1ccc(S(=O)(=O)N2CCN(C(=O)/C=C/c3ccc4ccccc4n3)CC2)cc1", "Potency": "11.7 µM (active)"}
{"smiles": "CCOC(=O)N1CCN(S(=O)(=O)c2cc(Br)cc3c2N(C(=O)C2CC2)CC3)CC1", "activity change, negative = inhibition": "-16.7%"}
{"smiles": "CCC(C)NC(=O)CSC1=Nc2ccccc2C2=NC(CCC(=O)NCc3ccco3)C(=O)N12", "note": "(stereo unspecified)", "activity change, negative = inhibition": "0.708%"}
{"smiles": "Cc1nn(-c2ccccc2)c(C)c1NC(=O)COc1ccc(Cl)cc1Cl", "activity change, negative = inhibition": "-13.7%"}
{"smiles": "Cc1nc2ccccc2n1CC(O)c1ccccc1", "note": "(stereo unspecified)", "activity change, negative = inhibition": "0.0018%"}
{"smiles": "Cc1ccccc1OCC(=O)NNC(=O)c1cc(S(=O)(=O)N(C)C)ccc1N1CCCC1", "activity change, negative = inhibition": "-1.17%"}
{"smiles": "O=C(OCC(=O)N1CCN(C(=O)c2ccco2)CC1)c1cccc(O)c1", "activity change, negative = inhibition": "-3.72%"}
{"smiles": "Cc1onc(-c2ccccc2)c1C(=O)N1CCN(S(=O)(=O)c2ccccc2C(F)(F)F)CC1", "activity change, negative = inhibition": "-3.79%"}
{"smiles": "CCN(c1ccccc1)S(=O)(=O)c1cccc(C(=O)O)c1", "activity change, negative = inhibition": "0%"}
{"smiles": "COc1cccc(CNC(=O)COc2cc(O)c3c(c2)OC(C)(C)CC3=O)c1", "activity change, negative = inhibition": "19.9%"}
{"smiles": "S=C(NCCCc1ccccc1)Nc1ccc(Br)cc1", "activity change, negative = inhibition": "-6.46%"}
{"smiles": "CC(=O)N/C(=N/c1nc(C)cc(C)n1)Nc1ccc(F)cc1F", "activity change, negative = inhibition": "-15.7%"}
{"smiles": "COc1ccc(C(=O)Oc2cc(/C=N/NS(=O)(=O)c3ccc(C)cc3)ccc2OC)cc1", "activity change, negative = inhibition": "-2.4%"}
{"smiles": "O=C(CN1CCCCCC1)Nc1ccc(Cl)cc1F", "activity change, negative = inhibition": "25.3%"}
{"smiles": "CCCCNC(=O)C1(O)c2ccccc2NC(=O)N1c1ccc(Cl)cc1", "note": "(stereo unspecified)", "activity change, negative = inhibition": "0.406%"}
{"smiles": "COc1cc(C(=O)NNC(=O)c2ccc(S(=O)(=O)N3CCCCC3)cc2)cc(OC)c1OC", "activity change, negative = inhibition": "1.28%"}
{"smiles": "COc1cccc(N(C(=O)c2snc(C(N)=O)c2N)C(C(=O)NCC2CCCO2)c2c[nH]c3ccccc23)c1", "note": "(stereo unspecified)", "Potency": "9.28 µM (active)"}
{"smiles": "O=C(NC1CCCC1)C1CC(=O)N(c2ccc(F)cc2)C1", "note": "(stereo unspecified)", "activity change, negative = inhibition": "46.9%"}
{"smiles": "Cc1ccccc1-n1cc(CNC(=O)C2CCC(=O)N(C3CC3)C2)cn1", "note": "(stereo unspecified)", "activity change, negative = inhibition": "-10%"}
{"smiles": "COc1ccc(C(=O)O)cc1S(=O)(=O)NCc1cccnc1", "activity change, negative = inhibition": "13.9%"}
{"smiles": "CN(C)CCNC(=O)c1[nH]nc2c1CCc1ccccc1-2", "activity change, negative = inhibition": "44.2%"}
{"smiles": "CC1CCCCN1C(=O)CCS(=O)(=O)Cc1ccccc1", "note": "(stereo unspecified)", "activity change, negative = inhibition": "11.6%"}
{"smiles": "Cc1ccc(S(=O)(=O)Cc2cc(-c3ccc(Cl)cc3)no2)cc1", "activity change, negative = inhibition": "-33.3% [at 5.75 µM]"}
{"smiles": "COc1ccc(CCNC(=S)N2CCN(S(=O)(=O)c3ccc(F)cc3)CC2)cc1", "Potency": "2.62 µM (active)"}
{"smiles": "O=S(=O)(c1cccc(-c2nnc(SC(F)F)n2-c2ccccc2)c1)N1CCCCC1", "Potency": "11.7 µM (active)"}
{"smiles": "Cc1ccc(-c2nn(-c3ccccc3)cc2CN(Cc2ccccc2)C(=O)CCC(=O)O)o1", "activity change, negative = inhibition": "-24.1%"}
{"smiles": "CCc1noc(C)c1C(=O)Nc1nc2ccc(OC)cc2s1", "activity change, negative = inhibition": "42.1%"}
{"smiles": "O=C(Nc1ccc(S(=O)(=O)Nc2ncccn2)cc1)C12CC3CC(CC(C3)C1)C2", "activity change, negative = inhibition": "5.34%"}
{"smiles": "Cc1ccc(S(=O)(=O)N(C)C)cc1NC(=O)c1ccc(-n2cncn2)c([N+](=O)[O-])c1", "activity change, negative = inhibition": "-0.637%"}
